Screens (PubChem BioAssay)
An excerpt weighted towards active compounds, which were near 7.1% of everything screened.
ATXN2 expr inh: inhibitors of ATXN2 expression; Potency, µM (top dose mostly 57 µM), hits mostly inhibitors; 0.72% of 360,000 active; HEK-293 ATXN2-luciferase reporter, luminescence, 24 h; AID 1745845; also: nearly all actives have a fitted effect of over 55% in size
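qHTS (up to 57 uM final) was run with 24 h compound exposure of reporter cells at 37 °C. Each well was multiplexed: SteadyGlo luminescence measured ATXN2-luciferase expression after a fluorogenic Gly-Phe-AFC viability readout (25 uM final).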
S2 tox: reduces viability in counter-screen for ATXN expression inhibitors | S2 cells (HEK-293 line with an ATXN2-luciferase reporter) viability, CellTiter-Fluor protease fluorescence, 24 h | 0.49% of 400,000 active | AID 651635 | Potency, µM (highest dose often 56.7 µM), hits mostly cytotoxic; also: nearly all actives have a fitted effect of over 40% in size
IL1B secr inh: inflammasome signaling inhibition, IL-1 beta readout; THP-1 LPS/ATP IL-1B secretion, AlphaLISA, 16 h; stronger effect = lower value; activity change, % at 57.5 µM; 4.7% of 360,000 active; AID 743279; in the data active = activity change below about -50%; inconclusive = mostly about -30% to -49%
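THP-1 cells pretreated 1 hr with compounds (up to 57.5 uM final), then stimulated with LPS (250 ng/mL final) plus ATP (1.25 mM final); secreted IL-1B measured by AlphaLISA after 16 hr, decreased signal indicating inhibition.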
MCF10A rerep: inducers of DNA re-replication in MCF 10A breast cells; Potency, µM (titrated, usually from 46.1 µM), most hits filed as activators; MCF 10A DNA re-replication, Hoechst nuclear intensity, 48 h; AID 624296; 2.9% of 350,000 active; also: nearly all actives have a fitted effect of over 50% in size
SW480 rerep: DNA re-replication induction in SW480 cells. SW480 DNA re-replication, Hoechst DNA content imaging, 48 h. Potency, µM (series often up to 46.1 µM), actives largely listed as activators. 1.8% of 340,000 active. AID 624297; also: nearly all actives have a fitted effect of over 55% in size
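Image-based read-out: total Hoechst fluorescence of nuclei (405 nm excitation, 500-530 nm emission), with hits raising the fraction of high-intensity nuclei. SW480 colon cells incubated 48 hr with compounds at 37 C.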
PINK1 expr mod: PINK1 expression modulation | 0.2% of 410,000 active | PINK1 immunofluorescence, high-content cytometry, 24 h | Potency, µM (titrated, usually from 76.6 µM), hits mostly activators; active = well fitted activation curve with a large enough effect; inconclusive = small, poorly fitted or top-dose-only effect; cell line not stated here; also: nearly all actives have a fitted effect of over 65% in size
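Compound titrations (5 concentrations, 24 h) on a stable cell line; DMSO and CCCP controls. Endpoint: fixed-cell PINK1 immunofluorescence with mitochondrial, cell and nuclear markers, scanned by microplate cytometer.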
Numbers stand for hits; n = inactive; u = inconclusive; x = no result given; [ ] = remark or other dose. Unless noted, calls follow the shape of the dose curve; as a rule, active = well fitted curve in the direction sought with a large enough effect; inconclusive = small, poorly fitted or top-dose-only effect, or another doubt; inactive = no such curve, though single readings can be large; an effect the other way counts as inactive or inconclusive.

SMILES	ATXN2 expr inh	S2 tox	IL1B secr inh	MCF10A rerep	SW480 rerep	PINK1 expr mod
COc1cc(NC(=O)COc2ccccc2[N+](=O)[O-])ccc1NC(=O)c1cccs1	u	13µM	n	u	n	n
Cc1ccc(NC(=O)C2CCCN(S(=O)(=O)c3c(C)n[nH]c3C)C2)cc1C (centres undefined)	n	n	x	x	x	n
Cc1cccc(OC(C)C(=O)Nc2ccc3c(c2)OCCO3)c1 (centres undefined)	n	n	n	n	n	n
CCCCCCCCCCCCCCCCCCCCCC(=O)Nc1ccn([C@@H]2O[C@H](CO)[C@@H](O)[C@@H]2O)c(=O)n1	x	x	x	n	u	x
CCNC(=O)c1sc2ncnc(NCCCN3CCOCC3)c2c1C	x	n	x	x	x	n
Nc1[nH]c(=O)[nH]c(=O)c1N=Nc1ccccc1Cl	x	n	n	23µM	n	n
Cc1ccc(NC(=O)Cn2c(C)cc(C)c(C#N)c2=O)cc1	x	x	x	x	x	n
COc1ccc(NC(=O)c2cnn(-c3ccccc3)c2C)cc1	x	u	n	n	n	n
CCN(CCO)Cc1csc2ccc(Cl)cc12	n	u	n	n	n	n
Cc1cc(C(=O)OCC(=O)Nc2ccccc2C)c(C)o1	n	n	n	n	n	n
CC(C)N1CCc2c(sc(NC(=O)c3ccco3)c2C(N)=O)C1	n	n	u	n	n	n
CCCC[n+]1c2ccccc2cc2ccccc21	x	x	-101	n	u	n
Cc1cccc(-c2nnc(SCc3cc(=O)c4cccc(Cl)c4[nH]3)n2C)c1	u	u	x	x	x	n
COc1ccc(C(=O)Nc2nnc(-c3ccco3)s2)cc1	7.94µM	u	n	n	u	x
Cc1ccc(C)c(C2=NNC(=NCc3ccccc3)SC2)c1	n	n	n	23µM	u	n
Cc1cc(N2CCOCC2)nc2ccc(NC(=S)N3CCN(c4ccccc4)CC3)cc12	n	n	n	n	u	n
CN1CCc2cc3c(c4c2[C@H]1[C@H](O)c1ccccc1-4)OCO3	u	u	-62	n	n[9.22 µM]	n
COc1ccccc1N1CCN(C(=S)Nc2ccc3nc(N4CCOCC4)cc(C)c3c2)CC1	x	n	-168	u	u	n
O=C(C1=C[C@H](c2csc3ccccc23)C[C@H](OCc2ccc(CO)cc2)O1)N1CCN(Cc2ccccc2)CC1	u	u	u	u	n	n
CC(=O)c1sc(N/N=C\c2ccc(N(C)C)cc2)nc1C	x	n	n	16.4µM	u	n
COc1ccc(CCNC(=O)c2nc(SCc3ccc(F)cc3)ncc2Cl)cc1OC	x	x	x	x	x	n
COc1ccc(NC(=O)Nc2cccc(OC)c2)cc1	n	n	-75	n	n	n
Cc1cc(C)c(NC(=O)/C=C\C(=O)O)c([N+](=O)[O-])c1	n	n	n	n	0.16µM	n
Cc1cc2ncn(/N=C/c3ccc([N+](=O)[O-])o3)c2cc1C	u	n	u	20.6µM	20.6µM	x
CCOC(=O)C1CCC(CN(Cc2ccc(Cl)cc2)S(=O)(=O)c2cc(Cl)cc(Cl)c2)CC1 (centres undefined)	n	n	x	x	x	n
SMILES	ATXN2 expr inh	S2 tox	IL1B secr inh	MCF10A rerep	SW480 rerep	PINK1 expr mod
COc1cc(/C=C/C(=O)c2ccc(NS(=O)(=O)c3ccc(C)cc3)cc2)cc(OC)c1O	u	u	-103	18µM	u	n
CCc1nc2ccc(C(=O)NCCC(C)C)cn2c1N(CCN(C)C)CC1CC1	n	n	n	x	x	n
CC(C)C[C@H](CO)N(Cc1ccccc1)S(=O)(=O)N(Cc1ccccc1)[C@@H](CO)CC(C)C	u	u	-87.1	u	n	n
Cc1cc(S(=O)(=O)N2CCN(c3ccccc3F)CC2)ccc1-n1cnnn1	n	n	-53	n	n	n
Cc1ccc2[nH]c(=O)c3cc(C(=O)N(C)c4ccc(C)c(C)c4)sc3c2c1	x	n	n	4.11µM	14.6µM	n
COc1cc(/C=C(\CC(=O)O)c2nc3ccccc3s2)ccc1OCC(=O)Nc1ccccc1F	n	n	n	u	n	n
COc1ccc(CNC(=O)CCc2c(C)nc3c(c(C)nn3-c3ccccc3)c2C)cc1	n	u	x	x	x	n
Cc1ccc2ncc(C(=O)NC(C)c3ccccc3)c(=O)n2c1 (centres undefined)	n	n	x	x	x	n
Cc1sc2ncnc(NCC(c3ccco3)N(C)C)c2c1C (centres undefined)	n	n	n	n	n	n
CSc1nc2ccccc2cc1/C=C(\C#N)c1cccc(C)c1	n	n	n	10µM	u	n
CC(C)(CO)NCc1cc(Br)ccc1OCc1ccccc1	n	n	-65.9	n	u	n
CCCN(C(=O)Nc1cn(CC(C)C)c(=O)c2ccccc12)c1ccc(F)cc1	n	n	x	x	x	n
Nc1c(C(=O)NCCN2CCOCC2)c2nc3ccccc3nc2n1-c1ccc2c(c1)OCO2	n	n	-59	n	n	n
Cc1cc(C)c(NC(=O)CSc2n[nH]c(-c3ccccc3Cl)n2)c(C)c1	x	x	x	x	x	n
OC1CCN(Cc2cccc(Oc3ccccc3)c2)CC1	n	n	n	n	n	n
COc1cc(OC)c(OC)cc1/C=N/N(C)c1ccccc1	n	n	-62	n	n	n
CCOc1ccc(OCC)c(Nc2cc(C)nc3nc(-c4ccco4)nn23)c1	n	n	x	x	x	n
COc1cccc(NC(=O)c2oc3ccccc3c2NC(=O)C(C)(C)C)c1	n	n	n	25.9µM	u	u
CCCCNC(=O)c1sc(=S)n2c1[nH]c(=O)c1ccccc12	n	n	n	u	n	u
CC(C)(C)c1ccc(CC(=O)N2CCC2(C)C(=O)NS(=O)(=O)c2ccccc2)cc1 (centres undefined)	n	n	-73.8	x	x	n
Cc1ccccc1N1CCN(C(=O)C2CCCCC2)CC1	n	n	n	n	n	n
COC(=O)c1c(SC)nc2ccccc2c1OCc1cc(C)ccc1C	n	n	x	x	x	n
O=C1c2ccccc2C(=O)C1c1ccc(Cl)cc1	n	n	n	n	n	n
C=CCN1C(=O)C(CC(=O)Nc2ccc(OCCC)cc2)N(CCCN2CCN(Cc3ccccc3)CC2)C1=S (centres undefined)	u	u	-67.2	u	n	n
CC[C@H](CO)Oc1cc(NCc2ccc(Cl)c(Cl)c2)c2ncn(C(C)C)c2c1	u	x	n	21µM	n	n
SMILES	ATXN2 expr inh	S2 tox	IL1B secr inh	MCF10A rerep	SW480 rerep	PINK1 expr mod
O=C(NCCc1ccccc1)c1ccc2c(c1)N(Cc1ccccc1)C(=O)c1ccccc1S2=O (centres undefined)	x	x	x	x	x	n
Cc1ccc(NC(=S)NNc2ccc(C(=O)O)cc2[N+](=O)[O-])cc1C	n	n	n	n	n	n
O=C(NCCc1ccccn1)C1CC12CCN(C(=O)c1ccccc1Cl)CC2 (centres undefined)	x	n	x	x	x	n
Cc1ccc(CSc2nnc(SCC(=O)N/N=C/c3c[nH]c4ccccc34)s2)cc1	u	x	n	13µM	u	n
COc1cc2c(cc1NC(=O)c1cccc([N+](=O)[O-])c1C)oc1ccccc12	n	n	-55	u	u	n
CCOC(=O)CN(C(=O)CSc1nnc2c(n1)[nH]c1ccc(OC)cc12)c1ccc(F)cc1	n	n	-59	n	n	n
